The results in this text go back to PubChem BioAssay AID1542 (National Center for Advancing Translational Sciences (NCATS), 2009).

Records with an inconclusive call do not appear. Active and inactive are the calls of the source. Calls come from the whole dose curve; as a rule, active = well fitted curve in the direction sought with a large enough effect; inconclusive = small, poorly fitted or top-dose-only effect, or effect the other way, or another doubt; inactive = no such curve, though single readings can be large or run the other way.

Chain of Pyruvate kinase PKM (Homo sapiens) (P14618 whole entry, looked up, canonical isoform): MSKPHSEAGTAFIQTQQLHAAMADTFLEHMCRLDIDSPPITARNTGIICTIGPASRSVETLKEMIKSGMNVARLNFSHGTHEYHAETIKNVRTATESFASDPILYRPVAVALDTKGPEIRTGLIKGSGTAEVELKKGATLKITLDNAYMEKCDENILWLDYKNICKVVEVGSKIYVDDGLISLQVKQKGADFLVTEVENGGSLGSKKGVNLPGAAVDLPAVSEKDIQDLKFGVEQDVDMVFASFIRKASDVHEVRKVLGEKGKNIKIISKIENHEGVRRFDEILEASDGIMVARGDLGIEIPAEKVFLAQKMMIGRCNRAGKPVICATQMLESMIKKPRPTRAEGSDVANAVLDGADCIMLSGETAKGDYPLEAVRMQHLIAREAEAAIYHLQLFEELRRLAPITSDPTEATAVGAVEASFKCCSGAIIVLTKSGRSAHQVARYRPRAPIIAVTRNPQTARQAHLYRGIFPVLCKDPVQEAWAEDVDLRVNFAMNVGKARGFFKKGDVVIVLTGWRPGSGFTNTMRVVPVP

For this test, the target named is Pyruvate kinase PKM (Homo sapiens) (UniProt P14618). Put plainly: Secondary assay for Activators of Human Pyruvate Kinase M1 isoform. The settings on record: purified hPK-M1, LDH-coupled NADH fluorescence kinetic; series mostly up to 57.5 µM. An excerpt:
Confirmatory assay NIH Chemical Genomics Center [NCGC] Matthew G. Vander Heiden, M.D., Ph.D. [Harvard Medical School, 77 Avenue Louis Pasteur, Boston, MA 02115] NCGC Assay Overview: Human pyruvate kinase […] (hPK-M1)enzyme was supplied as a highly purified (>95% pure) preparation from Harvard Medical School and a secondary assay was used to evaluate compounds. This assay couples the formation of pyruvate from hPK-R using lactate dehydrogenase (LDH) and NADH. The depletion of NADH is followed in a fluorescent-based kinetic assay that follows the formation of pyruvate to lactate, as catalyzed LDH. Pyruvate kinase substrates, PEP and ADP, were present in the assay at 0.1 mM and 4 mM respectively. In this kinetic assay initial rates were determined by following the fluorescence of NADH depletion.
NCGC Assay Protocol Summary: Three uL of substrate mix (final concentration, 50 mM Tris-Cl pH 8.0, 200 mM KCl, 15 mM MgCl2, 0.1 mM PEP, 4.0 mM ADP, and 0.2 mM NADH) was dispensed into black-solid 1536 well plates. 23 nL of compounds were delivered by a pin tool and 1 uL of enzyme mix (final concentrations, 10 nM hPK-M1 and 1 uM of LDH) was added. Plates were immediately placed in ViewLux (Perkin Elmer) and NADH fluorescence was determined at 30 second exposure intervals for between 3 and 6 minutes. Data were normalized to the uninhibited controls.
In the case of `O=C(c1c(F)cccc1F)N1CCN(S(=O)(=O)c2ccc3c(c2)OCCO3)CC1`, the compound was classed as inactive.

For `C=Cc1cc(F)c(S(=O)(=O)N2CCN(S(=O)(=O)c3ccc4c(c3)OCCO4)CC2)cc1F`, the result was inactive.

Turning to `O=S(=O)(c1ccc2c(c1)OCCO2)N1CCN(S(=O)(=O)c2cc(F)c(Br)cc2F)CC1`, the compound was called inactive.

On to `C[C@@H]1CN(S(=O)(=O)c2c(F)cccc2F)CCN1S(=O)(=O)c1ccc2c(c1)OCCO2`, for which the result was inactive.

As for `Cn1ccc2cc(S(=O)(=O)N3CCN(S(=O)(=O)c4c(F)cccc4F)CC3)ccc21`, the result was inactive.
